Laboratory results: PubChem BioAssay AID1159580 (chemical genetic matrix, 2015)
The campaign covered roughly 5,500 compounds. About 2,000 (36%) were called active. Roughly 18% stayed inconclusive and do not appear here. Rule as the data show it: active = normalized growth mostly below about 0.91 (no sharp cut-off); inconclusive = no clear call, values can overlap the other calls; inactive = mostly above about 0.92. The list shows a part of the results.

Test: chemical genetic growth profiling, strain panel (AID 1159580);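 also: tested at 20 µM; growth read once vehicle control cultures reached saturation at 30 °C; 1 = growth at the plate median or of vehicle wells; lower values mean less growth of the strain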
Details: S. cerevisiae deletion strains, growth OD
[1] = locus YAL040C, strain CLN3, stronger effect = lower value
[2] = locus YDR363W, strain ESC2, stronger effect = lower value
[3] = locus YER002W, strain NOP16, stronger effect = lower value
[4] = locus YNL175C, strain NOP13, stronger effect = lower value
[5] = locus YNL197C, strain WHI3, stronger effect = lower value
[6] = locus YNL224C, strain SQS1, stronger effect = lower value
[7] = locus YOR083W, strain WHI5 (second series), stronger effect = lower value
[8] = locus YPL055C, strain LGE1, stronger effect = lower value

Measured: normalized growth

CN(C)CC[C@@H](c1ccc(Cl)cc1)c1ccccn1
inactive: [1] 1 | [2] 1 | [3] 0.998 | locus YGR078C, strain PAC10, stronger effect = lower value 1.01 | [4] 1.01 | [5] 1 | [6] 0.999 | [7] 1.01 | [8] 1.01

OC[C@H]1NC[C@@H](O)[C@@H]1O
inactive: [1] 0.993 | locus YCL061C, strain MRC1 (second series), stronger effect = lower value 1 | [2] 1.02 | [3] 0.998 | locus YGR229C, strain SMI1, stronger effect = lower value 1.02 | locus YNL153C, strain GIM3, stronger effect = lower value 0.999 | [4] 0.991 | [5] 1 | [6] 0.992 | [7] 1.01 | [8] 0.996 | locus YPL241C, strain CIN2, stronger effect = lower value 1.01
